Measurements from PubChem BioAssay AID1159580 (chemical genetic matrix, 2015).
The campaign covered roughly 5,500 compounds. About 2,000 (36%) were called active. Not shown: some 18% with an inconclusive outcome. Rule as the data show it: active = normalized growth mostly below about 0.91 (no sharp cut-off); inconclusive = no clear call, values can overlap the other calls; inactive = mostly above about 0.92. The list shows a part of the results.

Assay: chemical genetic growth profiling, strain panel (AID 1159580);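 also: tested at 20 µM; growth read once vehicle control cultures reached saturation at 30 °C; 1 = growth at the plate median or of vehicle wells; lower values mean less growth of the strain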
Settings: growth OD

Measured: normalized growth

COC(=O)C[C@H]1C(C)(C)[C@@H](O)[C@@H]2CC3=C4CC(O)O[C@@H](c5ccoc5)[C@]4(C)CCC3[C@@]1(C)C2=O (some centres not stated)
inactive: S. cerevisiae deletion strains, locus YJL187C, strain SWE1, stronger effect = lower value 1.03 | S. cerevisiae deletion strains, locus YJR066W, strain TOR1, stronger effect = lower value 0.962 | S. cerevisiae deletion strains, locus YJR075W, strain HOC1, stronger effect = lower value 0.99 | S. cerevisiae deletion strains, locus YKL009W, strain mrt4, stronger effect = lower value 0.985 | S. cerevisiae deletion strains, locus YKL068W, stronger effect = lower value 0.98 | S. cerevisiae deletion strains, locus YKL085W, strain MDH1 (second series), stronger effect = lower value 0.99 | S. cerevisiae deletion strains, locus YKL085W, strain MDH1, stronger effect = lower value 0.99 | S. cerevisiae deletion strains, locus YKL160W, strain elf1, stronger effect = lower value 0.998 | S. cerevisiae deletion strains, locus YKL190W, strain CNB1, stronger effect = lower value 1 | S. cerevisiae deletion strains, locus YKR001C, strain vps1, stronger effect = lower value 0.98 | S. cerevisiae deletion strains, locus YKR026C, strain gcn3, stronger effect = lower value 1.02 | S. cerevisiae deletion strains, locus YKR091W, strain srl3, stronger effect = lower value 1.01 | S. cerevisiae deletion strains, locus YLL001W, strain dnm1, stronger effect = lower value 0.994 | S. cerevisiae deletion strains, locus YLL026W, stronger effect = lower value 1.02 | S. cerevisiae deletion strains, locus YLL041C, strain sdh2, stronger effect = lower value 1.02 | S. cerevisiae deletion strains, locus YLR027C, strain aat2, stronger effect = lower value 1.04 | S. cerevisiae deletion strains, locus YLR039C, strain RIC1, stronger effect = lower value 0.981 | S. cerevisiae deletion strains, locus YLR058C, strain SHM2, stronger effect = lower value 1 | S. cerevisiae deletion strains, locus YLR102C, strain apc9, stronger effect = lower value 0.99 | S. cerevisiae deletion strains, locus YLR113W, strain HOG1, stronger effect = lower value 0.971 | S. cerevisiae deletion strains, locus YLR221C, strain rsa3, stronger effect = lower value 1.06 | S. cerevisiae deletion strains, locus YLR258W, strain gsy2, stronger effect = lower value 0.99 | S. cerevisiae deletion strains, locus YLR262C, strain YPT6 (second series), stronger effect = lower value 1.01 | S. cerevisiae deletion strains, locus YLR268W, strain sec22, stronger effect = lower value 1.02 | S. cerevisiae deletion strains, locus YLR320W, strain mms22, stronger effect = lower value 1.06 | S. cerevisiae deletion strains, locus YLR342W, strain FKS1, stronger effect = lower value 1.02 | S. cerevisiae deletion strains, locus YLR357W, strain rsc2, stronger effect = lower value 1.04 | S. cerevisiae deletion strains, locus YLR370C, strain arc18, stronger effect = lower value 1 | S. cerevisiae deletion strains, locus YLR371W, strain rom2, stronger effect = lower value 0.96 | S. cerevisiae deletion strains, locus YLR384C, strain iki3, stronger effect = lower value 0.999 | S. cerevisiae deletion strains, locus YLR418C, strain cdc73, stronger effect = lower value 0.946 | S. cerevisiae deletion strains, locus YML016C, strain PPZ1, stronger effect = lower value 1.01 | S. cerevisiae deletion strains, locus YML032C, strain rad52, stronger effect = lower value 0.983 | S. cerevisiae deletion strains, locus YML120C, strain ndi1, stronger effect = lower value 0.995 | S. cerevisiae deletion strains, locus YML124C, strain tub3, stronger effect = lower value 0.981 | S. cerevisiae deletion strains, locus YMR058W, strain fet3, stronger effect = lower value 1.04 | S. cerevisiae deletion strains, locus YMR078C, strain ctf18, stronger effect = lower value 0.957 | S. cerevisiae deletion strains, locus YMR125W, strain sto1, stronger effect = lower value 1.02 | S. cerevisiae deletion strains, locus YMR129W, stronger effect = lower value 1.02 | S. cerevisiae deletion strains, locus YMR205C, strain PFK2, stronger effect = lower value 1.03 | S. cerevisiae deletion strains, locus YMR223W, strain ubp8, stronger effect = lower value 0.988 | S. cerevisiae deletion strains, locus YMR231W, strain pep5, stronger effect = lower value 1.02 | S. cerevisiae deletion strains, locus YMR263W, strain SAP30, stronger effect = lower value 0.983 | S. cerevisiae deletion strains, locus YMR307W, strain GAS1, stronger effect = lower value 1.09 | S. cerevisiae deletion strains, locus YNL067W, strain RPL9B, stronger effect = lower value 0.967 | S. cerevisiae deletion strains, locus YNL071W, strain lat1, stronger effect = lower value 1 | S. cerevisiae deletion strains, locus YNL153C, strain GIM3, stronger effect = lower value 0.978 | S. cerevisiae deletion strains, locus YNL183C, strain NPR1, stronger effect = lower value 0.987 | S. cerevisiae deletion strains, locus YNL209W, strain ssb2, stronger effect = lower value 1 | S. cerevisiae deletion strains, locus YNL233W, strain BNI4, stronger effect = lower value 1.02 | S. cerevisiae deletion strains, locus YNL248C, strain rpa49, stronger effect = lower value 1.05 | S. cerevisiae deletion strains, locus YNL250W, strain rad50, stronger effect = lower value 0.944 | S. cerevisiae deletion strains, locus YNL271C, strain bni1, stronger effect = lower value 0.981 | S. cerevisiae deletion strains, locus YNL298W, strain CLA4, stronger effect = lower value 0.981 | S. cerevisiae deletion strains, locus YNL307C, strain MCK1, stronger effect = lower value 0.994 | S. cerevisiae deletion strains, locus YNL322C, strain KRE1 (second series), stronger effect = lower value 1.04 | S. cerevisiae deletion strains, locus YNR049C, strain mso1, stronger effect = lower value 1.01 | S. cerevisiae deletion strains, locus YNR052C, strain pop2, stronger effect = lower value 0.975 | S. cerevisiae deletion strains, locus YOL006C, strain TOP1, stronger effect = lower value 1.12 | S. cerevisiae deletion strains, locus YOL012C, strain htz1 0.701 | S. cerevisiae deletion strains, locus YOL147C, strain pex11, stronger effect = lower value 0.985 | S. cerevisiae deletion strains, locus YOR001W, strain rrp6, stronger effect = lower value 1.06 | S. cerevisiae deletion strains, locus YOR061W, strain CKA2, stronger effect = lower value 1 | S. cerevisiae deletion strains, locus YOR069W, strain VPS5, stronger effect = lower value 1.01 | S. cerevisiae deletion strains, locus YOR070C, strain gyp1, stronger effect = lower value 1.02 | S. cerevisiae deletion strains, locus YOR080W, strain dia2, stronger effect = lower value 1.03 | S. cerevisiae deletion strains, locus YOR083W, strain WHI5, stronger effect = lower value 0.988 | S. cerevisiae deletion strains, locus YOR106W, strain vam3, stronger effect = lower value 0.954 | S. cerevisiae deletion strains, locus YOR136W, strain idh2, stronger effect = lower value 0.999 | S. cerevisiae deletion strains, locus YOR144C, strain elg1, stronger effect = lower value 0.99 | S. cerevisiae deletion strains, locus YOR184W, strain ser1, stronger effect = lower value 1.03 | S. cerevisiae deletion strains, locus YOR231W, strain MKK1, stronger effect = lower value 0.983 | S. cerevisiae deletion strains, locus YOR265W, strain rbl2, stronger effect = lower value 1 | S. cerevisiae deletion strains, locus YOR270C, strain vph1, stronger effect = lower value 1.05 | S. cerevisiae deletion strains, locus YOR290C, strain snf2, stronger effect = lower value 0.953 | S. cerevisiae deletion strains, locus YOR316C, strain cot1, stronger effect = lower value 0.985 | S. cerevisiae deletion strains, locus YPL051W, strain arl3, stronger effect = lower value 1.04 | S. cerevisiae deletion strains, locus YPL078C, strain atp4, stronger effect = lower value 0.976 | S. cerevisiae deletion strains, locus YPL106C, strain sse1, stronger effect = lower value 1.04 | S. cerevisiae deletion strains, locus YPL240C, strain hsp82, stronger effect = lower value 1.01 | S. cerevisiae deletion strains, locus YPL256C, strain CLN2, stronger effect = lower value 1.01 | S. cerevisiae deletion strains, locus YPR119W, strain clb2, stronger effect = lower value 0.977 | S. cerevisiae deletion strains, locus YPR141C, strain kar3, stronger effect = lower value 0.977 | S. cerevisiae deletion strains, locus YPR163C, strain tif3, stronger effect = lower value 0.989 | S. cerevisiae deletion strains, locus YPR167C, strain met16, stronger effect = lower value 0.971 | S. cerevisiae deletion strains, strain wtn01, stronger effect = lower value 1 | S. cerevisiae strains, strain wild type, stronger effect = lower value 1.03
